# Experimental data taken from the supplement of paper PMC4466140.
# B1: unnamed (peptide)
# chain: ALKQKKIPPPFKPHL
# Target: AgAbp1
# Test: SPOT peptide array binding signal intensity (averaged, normalized) (arbitrary units (background-subtracted, floor 0; scale differs between SH3 domains)); higher = stronger binding of the SH3 domain to the peptide
# Description: (§1)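 GST-tagged SH3 domains from S. cerevisiae (Sc), A. gossypii (Ag), C. albicans (Ca) and S. pombe (Sp) were incubated at 10 ug/ml overnight at 4 C on cellulose SPOT membranes carrying 292 synthetic 15-mer peptides mined from the S. cerevisiae proteome (cysteines replaced by serines). Binding was detected with anti-GST antibody, HRP secondary and chemiluminescence, quantified with Genespotter, and reported as normalized spot intensities averaged over biological replicates.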
row,Binder,SPOT peptide array binding signal intensity
1,B1,43.5

# Target: AgBbc1
# Test: as above
# Description: as §1
row,Binder,SPOT peptide array binding signal intensity
1,B1,≤ 0

# Target: AgBem1-D1
# Test: as above
# Description: as §1
row,Binder,SPOT peptide array binding signal intensity
1,B1,4

# Target: AgBzz1-D1
# Test: as above
# Description: as §1
row,Binder,SPOT peptide array binding signal intensity
1,B1,43

# Target: AgBzz1-D2
# Test: as above
# Description: as §1
row,Binder,SPOT peptide array binding signal intensity
1,B1,22

# Target: AgCyk3
# Test: as above
# Description: as §1
row,Binder,SPOT peptide array binding signal intensity
1,B1,≤ 0

# Target: AgFus1
# Test: as above
# Description: as §1
row,Binder,SPOT peptide array binding signal intensity
1,B1,≤ 0

# Target: AgHof1
# Test: as above
# Description: as §1
row,Binder,SPOT peptide array binding signal intensity
1,B1,7.5

# Target: AgHse1
# Test: as above
# Description: as §1
row,Binder,SPOT peptide array binding signal intensity
1,B1,≤ 0

# Target: AgLsb1
# Test: as above
# Description: as §1
row,Binder,SPOT peptide array binding signal intensity
1,B1,≤ 0

# Target: AgLsb4
# Test: as above
# Description: as §1
row,Binder,SPOT peptide array binding signal intensity
1,B1,≤ 0

# Target: AgMyo5
# Test: as above
# Description: as §1
row,Binder,SPOT peptide array binding signal intensity
1,B1,≤ 0

# Target: AgNbp2
# Test: as above
# Description: as §1
row,Binder,SPOT peptide array binding signal intensity
1,B1,≤ 0

# Target: AgRvs167
# Test: as above
# Description: as §1
row,Binder,SPOT peptide array binding signal intensity
1,B1,≤ 0

# Target: AgSho1
# Test: as above
# Description: as §1
row,Binder,SPOT peptide array binding signal intensity
1,B1,≤ 0

# Target: AgSla1-D1-D2
# Test: as above
# Description: as §1
row,Binder,SPOT peptide array binding signal intensity
1,B1,≤ 0

# Target: AgSla1-D3
# Test: as above
# Description: as §1
row,Binder,SPOT peptide array binding signal intensity
1,B1,2.5

# Target: CaAbp1-D1
# Test: as above
# Description: as §1
row,Binder,SPOT peptide array binding signal intensity
1,B1,938

# Target: CaAbp1-D2
# Test: as above
# Description: as §1
row,Binder,SPOT peptide array binding signal intensity
1,B1,984

# Target: CaBbc1
# Test: as above
# Description: as §1
row,Binder,SPOT peptide array binding signal intensity
1,B1,≤ 0

# Target: CaBem1-D1
# Test: as above
# Description: as §1
row,Binder,SPOT peptide array binding signal intensity
1,B1,2

# Target: CaBzz1-D1
# Test: as above
# Description: as §1
row,Binder,SPOT peptide array binding signal intensity
1,B1,589

# Target: CaBzz1-D2
# Test: as above
# Description: as §1
row,Binder,SPOT peptide array binding signal intensity
1,B1,205

# Target: CaCyk3
# Test: as above
# Description: as §1
row,Binder,SPOT peptide array binding signal intensity
1,B1,≤ 0

# Target: CaFus1
# Test: as above
# Description: as §1
row,Binder,SPOT peptide array binding signal intensity
1,B1,19.5

# Target: CaHof1
# Test: as above
# Description: as §1
row,Binder,SPOT peptide array binding signal intensity
1,B1,0.5

# Target: CaHse1
# Test: as above
# Description: as §1
row,Binder,SPOT peptide array binding signal intensity
1,B1,0.5

# Target: CaLsb1
# Test: as above
# Description: as §1
row,Binder,SPOT peptide array binding signal intensity
1,B1,≤ 0

# Target: CaLsb4
# Test: as above
# Description: as §1
row,Binder,SPOT peptide array binding signal intensity
1,B1,≤ 0

# Target: CaMyo5
# Test: as above
# Description: as §1
row,Binder,SPOT peptide array binding signal intensity
1,B1,0.5

# Target: CaNbp2
# Test: as above
# Description: as §1
row,Binder,SPOT peptide array binding signal intensity
1,B1,15.5

# Target: CaRvs167
# Test: as above
# Description: as §1
row,Binder,SPOT peptide array binding signal intensity
1,B1,≤ 0

# Target: CaRvs167-3
# Test: as above
# Description: as §1
row,Binder,SPOT peptide array binding signal intensity
1,B1,4.5

# Target: CaSho1
# Test: as above
# Description: as §1
row,Binder,SPOT peptide array binding signal intensity
1,B1,≤ 0

# Target: CaSla1-D1-D2
# Test: as above
# Description: as §1
row,Binder,SPOT peptide array binding signal intensity
1,B1,≤ 0

# Target: CaSla1-D3
# Test: as above
# Description: as §1
row,Binder,SPOT peptide array binding signal intensity
1,B1,2

# Target: ScAbp1
# Test: as above
# Description: as §1
row,Binder,SPOT peptide array binding signal intensity
1,B1,29

# Target: ScBbc1
# Test: as above
# Description: as §1
row,Binder,SPOT peptide array binding signal intensity
1,B1,≤ 0

# Target: ScBem1-D1
# Test: as above
# Description: as §1
row,Binder,SPOT peptide array binding signal intensity
1,B1,≤ 0

# Target: ScBzz1-D1
# Test: as above
# Description: as §1
row,Binder,SPOT peptide array binding signal intensity
1,B1,9

# Target: ScBzz1-D2
# Test: as above
# Description: as §1
row,Binder,SPOT peptide array binding signal intensity
1,B1,3

# Target: ScCyk3
# Test: as above
# Description: as §1
row,Binder,SPOT peptide array binding signal intensity
1,B1,≤ 0

# Target: ScFus1
# Test: as above
# Description: as §1
row,Binder,SPOT peptide array binding signal intensity
1,B1,≤ 0

# Target: ScHof1
# Test: as above
# Description: as §1
row,Binder,SPOT peptide array binding signal intensity
1,B1,1

# Target: ScHse1
# Test: as above
# Description: as §1
row,Binder,SPOT peptide array binding signal intensity
1,B1,74

# Target: ScLsb1
# Test: as above
# Description: as §1
row,Binder,SPOT peptide array binding signal intensity
1,B1,≤ 0

# Target: ScLsb2
# Test: as above
# Description: as §1
row,Binder,SPOT peptide array binding signal intensity
1,B1,≤ 0

# Target: ScLsb3
# Test: as above
# Description: as §1
row,Binder,SPOT peptide array binding signal intensity
1,B1,≤ 0

# Target: ScLsb4
# Test: as above
# Description: as §1
row,Binder,SPOT peptide array binding signal intensity
1,B1,≤ 0

# Target: ScMyo3
# Test: as above
# Description: as §1
row,Binder,SPOT peptide array binding signal intensity
1,B1,≤ 0

# Target: ScMyo5
# Test: as above
# Description: as §1
row,Binder,SPOT peptide array binding signal intensity
1,B1,1

# Target: ScNbp2
# Test: as above
# Description: as §1
row,Binder,SPOT peptide array binding signal intensity
1,B1,≤ 0

# Target: ScPex13
# Test: as above
# Description: as §1
row,Binder,SPOT peptide array binding signal intensity
1,B1,≤ 0

# Target: ScRvs167
# Test: as above
# Description: as §1
row,Binder,SPOT peptide array binding signal intensity
1,B1,≤ 0

# Target: ScSho1
# Test: as above
# Description: as §1
row,Binder,SPOT peptide array binding signal intensity
1,B1,≤ 0

# Target: ScSla1-D1-D2
# Test: as above
# Description: as §1
row,Binder,SPOT peptide array binding signal intensity
1,B1,≤ 0

# Target: ScSla1-D3
# Test: as above
# Description: as §1
row,Binder,SPOT peptide array binding signal intensity
1,B1,8

# Target: SpAbp1-D1
# Test: as above
# Description: as §1
row,Binder,SPOT peptide array binding signal intensity
1,B1,20.5

# Target: SpBbc1
# Test: as above
# Description: as §1
row,Binder,SPOT peptide array binding signal intensity
1,B1,≤ 0

# Target: SpBzz1-D1
# Test: as above
# Description: as §1
row,Binder,SPOT peptide array binding signal intensity
1,B1,288

# Target: SpBzz1-D2
# Test: as above
# Description: as §1
row,Binder,SPOT peptide array binding signal intensity
1,B1,≤ 0

# Target: SpCyk3
# Test: as above
# Description: as §1
row,Binder,SPOT peptide array binding signal intensity
1,B1,≤ 0

# Target: SpHof1
# Test: as above
# Description: as §1
row,Binder,SPOT peptide array binding signal intensity
1,B1,≤ 0

# Target: SpHof1-2
# Test: as above
# Description: as §1
row,Binder,SPOT peptide array binding signal intensity
1,B1,≤ 0

# Target: SpHof1-3
# Test: as above
# Description: as §1
row,Binder,SPOT peptide array binding signal intensity
1,B1,39.5

# Target: SpHse1
# Test: as above
# Description: as §1
row,Binder,SPOT peptide array binding signal intensity
1,B1,23

# Target: SpLsb1
# Test: as above
# Description: as §1
row,Binder,SPOT peptide array binding signal intensity
1,B1,≤ 0

# Target: SpLsb4
# Test: as above
# Description: as §1
row,Binder,SPOT peptide array binding signal intensity
1,B1,≤ 0

# Target: SpMyo1
# Test: as above
# Description: as §1
row,Binder,SPOT peptide array binding signal intensity
1,B1,≤ 0

# Target: SpNbp2
# Test: as above
# Description: as §1
row,Binder,SPOT peptide array binding signal intensity
1,B1,≤ 0

# Target: SpPex13
# Test: as above
# Description: as §1
row,Binder,SPOT peptide array binding signal intensity
1,B1,≤ 0

# Target: SpRvs167
# Test: as above
# Description: as §1
row,Binder,SPOT peptide array binding signal intensity
1,B1,≤ 0

# Target: SpSla1-D1-D2
# Test: as above
# Description: as §1
row,Binder,SPOT peptide array binding signal intensity
1,B1,≤ 0

# Target: SpSla1-D3
# Test: as above
# Description: as §1
row,Binder,SPOT peptide array binding signal intensity
1,B1,≤ 0
